{"source": "PubChem BioAssay AID720628", "about": "(The Scripps Research Institute Molecular Screening Center, 2013)", "note": "The other results are listed elsewhere or left out. Unmarked numbers belong to inactive results. Calls of active or inactive are those of the source.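 The calls were made as follows: active = inhibition above the campaign cutoff, the mean of compounds within control limits plus 3 SD (cut at about 14% in these data); inactive = the rest.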"}
{"molecular_target": "Fibrinogen beta chain (Homo sapiens) (UniProt P02675)", "sequence (P02675 whole entry, looked up)": "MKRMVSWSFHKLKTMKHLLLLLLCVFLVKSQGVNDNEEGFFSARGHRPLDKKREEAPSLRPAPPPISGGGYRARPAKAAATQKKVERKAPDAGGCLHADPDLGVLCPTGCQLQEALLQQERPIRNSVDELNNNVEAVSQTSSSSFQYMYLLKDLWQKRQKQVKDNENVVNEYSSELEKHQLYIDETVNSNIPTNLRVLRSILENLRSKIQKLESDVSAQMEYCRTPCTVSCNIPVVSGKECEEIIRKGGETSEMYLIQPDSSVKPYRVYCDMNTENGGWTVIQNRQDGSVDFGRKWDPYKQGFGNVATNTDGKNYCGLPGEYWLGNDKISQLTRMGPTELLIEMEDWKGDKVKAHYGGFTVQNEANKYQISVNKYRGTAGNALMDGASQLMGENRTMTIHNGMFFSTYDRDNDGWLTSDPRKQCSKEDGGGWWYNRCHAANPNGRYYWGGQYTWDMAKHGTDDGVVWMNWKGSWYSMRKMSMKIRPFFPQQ", "experiment": "inhibitors of Tn7 peptide binding to fibrin DD(E), confirmation, biochemical, fluorescence polarization, human fibrin, Tn7 probe (AID 720628);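 also: 100% = median FP of high control wells holding Aha-Tn7 inhibitor peptide; displacers lower polarization since freed probe rises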", "settings": "FP displacement of TRITC-Tn7 peptide from DD(E); at 8.3 µM; hits give high values; 0% set at plate's compound-well median"}
{"smiles": "Cn1c(CC(=O)NNC(=O)c2ccccc2F)nc2ccccc21", "inhibition": "4.13%"}
{"smiles": "CC(C)(C)c1cc(CN2CCN(CCC#N)CC2)cc(C(C)(C)C)c1O", "inhibition": "3.96%"}
{"smiles": "O=C(NCc1ccccc1)c1cccc(NC(=O)C2CCCCC2)c1", "inhibition": "4.29%"}
{"smiles": "CN1C(=O)c2cccc3c(N)ccc(c23)C1=O", "inhibition": "30.8% (active)"}
{"smiles": "Cc1nn(C)cc1N1C(=O)c2cccc3c(N)ccc(c23)C1=O", "inhibition": "12.5%"}
{"smiles": "CCOc1ccc(Nc2oc(Cc3ccccc3)nc2C#N)cc1", "inhibition": "-1.34%"}
{"smiles": "COc1cc(C(=S)N2CCOCC2)ccc1O", "inhibition": "8.15%"}
{"smiles": "Oc1ccc2ccc3cccc[n+]3c2c1", "inhibition": "20.3% (active)"}
{"smiles": "Cc1nnc2n1N=C(c1ccc3c(c1)NC(=O)CO3)CS2", "inhibition": "-7.07%"}
{"smiles": "O=C(/C=C/c1ccccc1[N+](=O)[O-])NCC1CCCO1", "note": "(configuration not stated)", "inhibition": "9.76%"}
{"smiles": "c1cc(-c2nn[nH]n2)ccc1CN1CCCCC1", "inhibition": "-9.45%"}
{"smiles": "O=C(CSc1nnc(-c2ccccn2)n1-c1ccc(Cl)cc1)Nc1ccccc1-c1ccccc1", "inhibition": "2.95%"}
{"smiles": "Cc1cc2nc3c(=O)n(Cc4ccccc4)c(=O)[nH]c3nc2cc1N", "inhibition": "-4.02%"}
{"smiles": "COc1ccc(S(=O)(=O)c2c[nH]c(=S)[nH]c2=O)cc1Cl", "inhibition": "-1.93%"}
{"smiles": "CN1c2ccc(C=O)c3c(C=O)ccc(c23)N(C)C1(C)C", "inhibition": "1.94%"}
{"smiles": "COc1cccc(N2CC(NS(=O)(=O)c3cccs3)CC2=O)c1", "note": "(configuration not stated)", "inhibition": "0.77%"}
{"smiles": "O=C(COC(=O)c1ccc([N+](=O)[O-])cc1Cl)NC(=O)c1ccccc1", "inhibition": "2.79%"}
